Reference: PubChem BioAssay (NCI)
The panel holds about 79,000 compounds, 15% with a hit somewhere; the sample as a whole holds those more often. Activity calls are given as the source filed them. Cut-off read from the data, not from the text of the source: active = growth inhibition above about 70%; inactive = the rest.

How the values were obtained:
[1] = NCI Yeast Anticancer Drug Screen. Data for the rad52 strain (AID 147);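 note: 0% = growth of vehicle-treated control cultures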; conditions: S. cerevisiae rad52 mutant growth inhibition, stronger effect = higher value
Outline: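 Growth of repair-deficient yeast cells was compared between compound-treated and vehicle-treated cultures to give percent inhibition.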

[2] = NCI Yeast Anticancer Drug Screen. Data for the wt1 strain (AID 149);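 note: 0% = growth of vehicle-treated wt1 cultures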; conditions: S. cerevisiae wt1 strain (SPY 50644) growth inhibition, stronger effect = higher value
Outline: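 Using yeast strain wt1, compound-induced growth inhibition was determined against vehicle-treated cultures.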

[3] = NCI Yeast Anticancer Drug Screen. Data for the rad50EPP+ strain (AID 151);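 note: 0% = growth of vehicle-treated control cultures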; conditions: S. cerevisiae rad50 mutant strain, stronger effect = higher value
Outline: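 Measured: growth inhibition of rad50EPP+ yeast. Reference: vehicle-treated controls. Screen uses strains with defined genetic alterations in DNA damage repair or cell cycle control.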

[4] = NCI Yeast Anticancer Drug Screen. Data for the mgt1 strain (AID 153); conditions: S. cerevisiae mgt1 mutant growth inhibition, stronger effect = higher value
Outline: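 Compounds were applied to mgt1 mutant yeast, and growth was then compared against vehicle-treated control cultures to give percent inhibition.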

[5] = NCI Yeast Anticancer Drug Screen. Data for the rad50 strain (AID 155);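 note: 0% = growth of vehicle-only cultures of the same strain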; conditions: S. cerevisiae rad50 strain growth inhibition, stronger effect = higher value
Outline: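 Relative growth inhibition (compound vs vehicle) was measured in yeast with a defined repair-gene alteration.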

[6] = NCI Yeast Anticancer Drug Screen. Data for the mec2-1 strain (AID 157); conditions: S. cerevisiae mec2-1 strain, stronger effect = higher value
Outline: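 Compounds were applied to mec2-1 yeast cells. Their growth was then compared with that of vehicle-treated cultures to give growth inhibition.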

[7] = NCI Yeast Anticancer Drug Screen. Data for the rad14 strain (AID 159);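 note: 0% = growth of vehicle-treated control cultures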; conditions: S. cerevisiae rad14 strain growth inhibition, stronger effect = higher value
Outline: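 Screen for anticancer potential: a yeast strain altered in DNA damage repair is grown with compound, and reduced growth is quantified against vehicle controls.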

[8] = NCI Yeast Anticancer Drug Screen. Data for the sgs1 mgt1 strain (AID 161);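 note: 0% = growth of cultures given vehicle only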; conditions: S. cerevisiae sgs1 mgt1 strain, stronger effect = higher value
Outline: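 Growth of a repair-deficient yeast mutant was monitored after compound treatment and expressed as inhibition relative to vehicle-treated cultures.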

[9] = NCI Yeast Anticancer Drug Screen. Data for the CLN2oe strain (AID 163);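 note: 0% = growth of vehicle-only control cultures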; conditions: S. cerevisiae CLN2oe strain, stronger effect = higher value
Outline: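 Cells of an engineered yeast line with disturbed cell-cycle regulation are treated with compound. Inhibition of growth is then calculated relative to the vehicle-treated reference.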

[10] = NCI Yeast Anticancer Drug Screen. Data for the cln2 rad14 strain (AID 165);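 note: 0% = growth equal to vehicle treated cultures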; conditions: S. cerevisiae cln2 rad14 strain, stronger effect = higher value
Outline: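 Strain: cln2 rad14 yeast, altered in cell cycle control and DNA damage repair. Read-out: growth inhibition vs vehicle.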

[11] = NCI Yeast Anticancer Drug Screen. Data for the bub3 strain (AID 167); conditions: S. cerevisiae bub3 mutant strain, stronger effect = higher value
Outline: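 Screening used yeast with an engineered genetic alteration affecting cell cycle control. Compound-exposed cultures were compared with vehicle cultures, and reduced growth was taken as inhibition.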

[12] = NCI Yeast Anticancer Drug Screen. Data for the wt2 strain (AID 169);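 note: 0% = growth of vehicle-treated yeast cultures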; conditions: S. cerevisiae wt2 strain growth inhibition, stronger effect = higher value
Outline: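 Growth of compound-treated yeast is measured and expressed as inhibition relative to vehicle-only controls.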

[13] = NCI Yeast Anticancer Drug Screen. Data for the mlh1 strain (AID 171);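 note: 0% = growth of vehicle-treated control cultures of the same strain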; conditions: S. cerevisiae mlh1 strain growth inhibition, stronger effect = higher value
Outline: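 Test agents were incubated with yeast bearing a defined DNA damage repair or cell cycle control alteration; values are growth inhibition normalised to vehicle-treated cultures.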

[14] = NCI Yeast Anticancer Drug Screen. Data for the sgs1 strain (AID 173);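 note: 0% = growth of vehicle-only control cultures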; conditions: S. cerevisiae sgs1 mutant, stronger effect = higher value
Outline: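 Strain with an altered DNA repair or cell cycle pathway exposed to compound. Growth then measured. Value = inhibition versus vehicle control.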

[15] = NCI Yeast Anticancer Drug Screen. Data for the mlh1 rad18 strain (AID 175); conditions: S. cerevisiae mlh1 rad18 strain growth inhibition, stronger effect = higher value
Outline: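 A repair-deficient yeast strain is exposed to test compound, and growth is scored relative to vehicle-treated controls.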

[16] = NCI Yeast Anticancer Drug Screen. Data for the rad18 strain (AID 177); conditions: S. cerevisiae rad18 mutant growth inhibition, stronger effect = higher value
Outline: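 DNA-repair-defective yeast; compound treatment; growth inhibition scored against vehicle.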

[17] = at 5.0 µM (retest, dose inferred, filed as 0.5)
[18] = at 50.0 µM (retest, dose inferred, filed as 5.0)

Measured: growth inhibition

Cc1ccc(Nc2n[nH]c(=S)s2)c(C)c1
active: [1]; at 100.0 µM 89% | [2]; at 100.0 µM 90% | [4]; at 100.0 µM 85% | [5]; at 100.0 µM 90% | [6]; at 100.0 µM 83% | [7]; at 100.0 µM 91% | [8]; at 50.0 µM 70.5% | [9]; at 100.0 µM 76% | [11]; [18] 71% | [11]; at 100.0 µM 84% | [12]; at 100.0 µM 91% | [13]; at 100.0 µM 89% | [14]; at 100.0 µM 93% | [16]; at 100.0 µM 93%
inactive: [1]; at 1.2 µM -42% | [1]; at 3.7 µM -28% | [1]; at 11.0 µM -33% | [1]; at 33.0 µM 2% | [2]; at 1.2 µM -16% | [2]; at 3.7 µM -3% | [2]; at 11.0 µM -10% | [2]; at 33.0 µM 18% | [3]; at 1.2 µM -45% | [3]; at 3.7 µM -33% | [3]; at 11.0 µM 23% | [3]; at 33.0 µM 56% | [3]; at 100.0 µM 51% | [4]; at 1.2 µM -52% | [4]; at 3.7 µM -56% | [4]; at 11.0 µM -21% | [4]; at 33.0 µM 58% | [5]; at 1.2 µM -11% | [5]; at 3.7 µM -15% | [5]; [17] 21% | [5]; at 11.0 µM 0% | [5]; at 33.0 µM 15% | [5]; [18] 18% | [5]; at 50.0 µM 56.3% | [6]; at 1.2 µM -44% | [6]; at 3.7 µM -45% | [6]; [17] -11% | [6]; at 11.0 µM -18% | [6]; at 33.0 µM -3% | [6]; [18] 8% | [6]; at 50.0 µM 14.8% | [7]; at 1.2 µM -45% | [7]; at 3.7 µM -33% | [7]; at 11.0 µM -41% | [7]; at 33.0 µM 37% | [8]; [17] -6% | [8]; [18] 44% | [9]; at 1.2 µM 4% | [9]; at 3.7 µM 0% | [9]; at 11.0 µM -10% | [9]; at 33.0 µM 13% | [10]; [17] 24% | [10]; [18] 49% | [10]; at 50.0 µM 48.1% | [11]; at 1.2 µM 3% | [11]; at 3.7 µM 10% | [11]; [17] 3% | [11]; at 11.0 µM 30% | [11]; at 33.0 µM 17% | [11]; at 50.0 µM 52.5% | [12]; at 1.2 µM -38% | [12]; at 3.7 µM -34% | [12]; at 11.0 µM -10% | [12]; at 33.0 µM 62% | [13]; at 1.2 µM -9% | [13]; at 3.7 µM 6% | [13]; at 11.0 µM 19% | [13]; at 33.0 µM 64% | [14]; at 1.2 µM -29% | [14]; at 3.7 µM -28% | [14]; at 11.0 µM 9% | [14]; at 33.0 µM 51% | [15]; [17] 1% | [15]; [18] 19% | [15]; at 50.0 µM 24.4% | [16]; at 1.2 µM -27% | [16]; at 3.7 µM -25% | [16]; at 11.0 µM -13% | [16]; at 33.0 µM 39%

O=C1C(CCSc2ccccc2)C(=O)N(c2ccccc2)C1c1ccccc1 (stereo not drawn)
inactive: [1]; at 1.2 µM 23% | [1]; at 3.7 µM 24% | [1]; at 11.0 µM 49% | [2]; at 1.2 µM -32% | [2]; at 3.7 µM -14% | [2]; at 11.0 µM 17% | [3]; at 1.2 µM -4% | [3]; at 3.7 µM -12% | [3]; at 11.0 µM -15% | [3]; at 33.0 µM 0% | [3]; at 100.0 µM -11% | [4]; at 1.2 µM 8% | [4]; at 3.7 µM -18% | [4]; at 11.0 µM 8% | [5]; at 1.2 µM 12% | [5]; at 3.7 µM 17% | [5]; [17] 28% | [5]; at 11.0 µM 35% | [6]; at 1.2 µM 11% | [6]; at 3.7 µM 13% | [6]; [17] 47% | [6]; at 11.0 µM 29% | [7]; at 1.2 µM -4% | [7]; at 3.7 µM -21% | [7]; at 11.0 µM 2% | [8]; [17] -3% | [9]; at 1.2 µM -8% | [9]; at 3.7 µM 2% | [9]; at 11.0 µM 48% | [10]; [17] 33% | [11]; at 1.2 µM 7% | [11]; at 3.7 µM 20% | [11]; [17] 25% | [11]; at 11.0 µM 46%
active: [1]; at 33.0 µM 96% | [1]; at 100.0 µM 89% | [2]; at 33.0 µM 96% | [2]; at 100.0 µM 88% | [4]; at 33.0 µM 97% | [4]; at 100.0 µM 89% | [5]; at 33.0 µM 96% | [5]; [18] 85% | [5]; at 50.0 µM 90.9% | [5]; at 100.0 µM 89% | [6]; at 33.0 µM 95% | [6]; [18] 99% | [6]; at 50.0 µM 91.4% | [6]; at 100.0 µM 90% | [7]; at 33.0 µM 93% | [7]; at 100.0 µM 87% | [8]; [18] 99% | [8]; at 50.0 µM 92.3% | [9]; at 33.0 µM 95% | [9]; at 100.0 µM 85% | [10]; [18] 97% | [10]; at 50.0 µM 91.2% | [11]; at 33.0 µM 96% | [11]; [18] 98% | [11]; at 50.0 µM 90.7% | [11]; at 100.0 µM 88%
